Experimental data from paper PMC7862700, “An all-to-all approach to the identification of sequence-specific readers for epigenetic DNA modifications on cytosine”.

Legend:
Experiment in all cases: DAPPL (digital affinity profiling via proximity ligation, sequencing); 10 mM Tris-HCl pH 7.5, 50 mM NaCl, 1 mM DTT, 4% glycerol, room temperature, 30 min; GST-TFs on glutathione beads, 16-mer random dsDNA library, 0.1% formaldehyde crosslink after washing; high values mean tight binding
FLI1 = target: T1, FLI1 (Homo sapiens, UniProt Q01543 1-452); conditions: protein: recombinant; tags: N-terminal GST; dsDNA, one strand shown
T1 sequence: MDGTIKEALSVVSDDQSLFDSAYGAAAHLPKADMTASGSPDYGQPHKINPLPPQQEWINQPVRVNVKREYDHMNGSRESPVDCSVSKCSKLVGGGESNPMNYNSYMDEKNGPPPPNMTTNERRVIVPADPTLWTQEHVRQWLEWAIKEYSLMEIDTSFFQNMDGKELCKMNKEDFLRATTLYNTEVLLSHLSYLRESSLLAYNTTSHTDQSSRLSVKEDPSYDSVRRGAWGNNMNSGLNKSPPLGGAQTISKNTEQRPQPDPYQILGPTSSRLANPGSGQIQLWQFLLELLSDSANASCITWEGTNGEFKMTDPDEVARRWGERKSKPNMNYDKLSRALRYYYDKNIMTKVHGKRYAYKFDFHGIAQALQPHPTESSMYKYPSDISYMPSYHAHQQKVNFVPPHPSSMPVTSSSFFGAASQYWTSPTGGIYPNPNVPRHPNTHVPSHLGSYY
Outline: (§1)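 GST fusions of human transcription factors were expressed in yeast and captured with glutathione beads. Once given DNA barcodes and pooled alongside a tag-only sample, they were incubated for 30 min at room temperature with 200 nmole of a random double-stranded 16-mer DNA library in Tris/NaCl/DTT/glycerol buffer, then washed, crosslinked (0.1% formaldehyde), proximity-ligated, PCR-amplified and sequenced on an Illumina NextSeq500. The binding signal of each hexamer is its read frequency for a factor divided by its frequency for the tag-only sample.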

ELK1 = target: T2, ELK1 (Homo sapiens, UniProt P19419 1-428); conditions: protein: recombinant; tags: N-terminal GST; dsDNA, one strand shown
T2 sequence: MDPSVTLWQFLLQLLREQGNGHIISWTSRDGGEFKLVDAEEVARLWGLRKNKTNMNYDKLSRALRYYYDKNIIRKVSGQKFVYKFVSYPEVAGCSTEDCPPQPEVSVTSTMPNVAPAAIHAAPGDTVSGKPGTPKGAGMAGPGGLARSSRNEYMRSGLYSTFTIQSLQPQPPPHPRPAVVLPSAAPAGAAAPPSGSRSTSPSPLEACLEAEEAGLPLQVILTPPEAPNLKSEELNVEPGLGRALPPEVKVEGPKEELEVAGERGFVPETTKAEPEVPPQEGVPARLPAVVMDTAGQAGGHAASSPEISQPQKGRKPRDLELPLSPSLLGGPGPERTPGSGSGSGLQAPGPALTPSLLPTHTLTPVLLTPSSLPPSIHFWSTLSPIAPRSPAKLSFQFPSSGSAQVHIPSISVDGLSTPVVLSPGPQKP
Outline: as §1

GABPA = target: T3, GABPA (Homo sapiens, UniProt Q06546 1-454); conditions: protein: recombinant; tags: N-terminal GST; dsDNA, one strand shown
T3 sequence: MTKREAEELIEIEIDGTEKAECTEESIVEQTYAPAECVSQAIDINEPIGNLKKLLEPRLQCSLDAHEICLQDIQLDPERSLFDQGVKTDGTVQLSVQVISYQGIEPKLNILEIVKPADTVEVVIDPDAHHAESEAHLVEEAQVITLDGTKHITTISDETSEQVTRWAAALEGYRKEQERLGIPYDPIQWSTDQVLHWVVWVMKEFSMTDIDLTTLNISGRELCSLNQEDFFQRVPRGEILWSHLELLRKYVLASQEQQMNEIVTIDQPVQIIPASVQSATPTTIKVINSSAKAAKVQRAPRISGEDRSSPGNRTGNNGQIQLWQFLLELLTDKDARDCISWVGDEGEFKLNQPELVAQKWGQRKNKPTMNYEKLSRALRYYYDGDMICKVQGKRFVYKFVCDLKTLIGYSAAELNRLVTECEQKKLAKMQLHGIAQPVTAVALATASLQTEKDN
Outline: as §1

ERG = target: T4, ERG (Homo sapiens, UniProt P11308 1-479); conditions: protein: recombinant; tags: N-terminal GST; dsDNA, one strand shown
T4 sequence: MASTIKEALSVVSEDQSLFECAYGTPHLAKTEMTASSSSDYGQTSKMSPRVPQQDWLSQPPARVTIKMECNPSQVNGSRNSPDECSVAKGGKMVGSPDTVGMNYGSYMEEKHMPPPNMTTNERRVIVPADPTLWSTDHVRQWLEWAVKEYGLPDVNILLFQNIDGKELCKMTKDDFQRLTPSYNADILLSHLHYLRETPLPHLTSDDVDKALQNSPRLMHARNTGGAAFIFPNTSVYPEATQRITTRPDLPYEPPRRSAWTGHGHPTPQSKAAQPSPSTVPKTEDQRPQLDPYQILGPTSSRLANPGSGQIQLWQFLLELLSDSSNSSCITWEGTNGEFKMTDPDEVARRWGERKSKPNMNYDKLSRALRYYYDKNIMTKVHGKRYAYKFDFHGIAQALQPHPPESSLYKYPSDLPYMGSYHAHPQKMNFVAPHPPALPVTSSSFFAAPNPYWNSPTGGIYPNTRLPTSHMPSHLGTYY
Outline: as §1

ELF1 = ELF1 (Homo sapiens, UniProt P32519 1-619); conditions: protein: recombinant; tags: N-terminal GST; dsDNA, one strand shown
Chain of ELF1 (P32519 whole entry): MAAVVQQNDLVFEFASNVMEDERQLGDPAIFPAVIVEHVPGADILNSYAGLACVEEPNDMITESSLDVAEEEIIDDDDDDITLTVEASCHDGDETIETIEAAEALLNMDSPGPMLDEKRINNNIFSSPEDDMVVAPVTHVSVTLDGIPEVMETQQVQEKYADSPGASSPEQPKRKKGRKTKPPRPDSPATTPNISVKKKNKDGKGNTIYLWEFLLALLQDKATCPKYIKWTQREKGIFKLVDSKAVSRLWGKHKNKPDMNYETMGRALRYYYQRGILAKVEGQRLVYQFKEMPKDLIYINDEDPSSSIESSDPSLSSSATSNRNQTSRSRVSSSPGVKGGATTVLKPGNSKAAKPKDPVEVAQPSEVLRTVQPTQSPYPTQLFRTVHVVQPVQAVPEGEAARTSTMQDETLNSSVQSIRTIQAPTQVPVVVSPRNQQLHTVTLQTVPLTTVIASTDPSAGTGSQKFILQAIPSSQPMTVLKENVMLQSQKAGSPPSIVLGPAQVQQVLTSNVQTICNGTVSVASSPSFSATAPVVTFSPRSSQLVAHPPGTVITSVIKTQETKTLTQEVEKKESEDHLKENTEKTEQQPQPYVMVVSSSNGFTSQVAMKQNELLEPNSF
Outline: as §1

EHF = target: T5, EHF (Homo sapiens, UniProt Q9NZC4 1-300); conditions: protein: recombinant; tags: N-terminal GST; dsDNA, one strand shown
T5 sequence: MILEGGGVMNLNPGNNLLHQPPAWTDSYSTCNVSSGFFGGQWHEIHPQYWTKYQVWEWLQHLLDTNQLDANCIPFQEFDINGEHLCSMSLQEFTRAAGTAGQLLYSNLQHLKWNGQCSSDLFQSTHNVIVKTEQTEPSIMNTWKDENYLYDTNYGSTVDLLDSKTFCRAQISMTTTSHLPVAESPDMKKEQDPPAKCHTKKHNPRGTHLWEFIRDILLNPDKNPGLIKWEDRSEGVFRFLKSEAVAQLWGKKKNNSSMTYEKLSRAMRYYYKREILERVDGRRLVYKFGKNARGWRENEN
Outline: as §1

SPI1 = SPI1 (Homo sapiens, UniProt P17947 1-270); conditions: protein: recombinant; tags: N-terminal GST; dsDNA, one strand shown
Outline: as §1

SPIB = SPIB (Homo sapiens, UniProt Q01892 1-262); conditions: protein: recombinant; tags: N-terminal GST; dsDNA, one strand shown
Chain of SPIB (Q01892 whole entry): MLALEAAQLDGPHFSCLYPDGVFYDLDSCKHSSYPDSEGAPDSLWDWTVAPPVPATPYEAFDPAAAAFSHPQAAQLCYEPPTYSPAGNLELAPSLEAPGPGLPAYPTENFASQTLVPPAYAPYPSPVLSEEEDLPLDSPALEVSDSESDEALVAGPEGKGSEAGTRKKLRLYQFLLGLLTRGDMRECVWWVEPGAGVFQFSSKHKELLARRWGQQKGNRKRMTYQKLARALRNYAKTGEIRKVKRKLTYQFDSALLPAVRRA
Outline: as §1

ELK3 = target: T6, ELK3 (Homo sapiens, UniProt P41970 1-407); conditions: protein: recombinant; tags: N-terminal GST; dsDNA, one strand shown
T6 sequence: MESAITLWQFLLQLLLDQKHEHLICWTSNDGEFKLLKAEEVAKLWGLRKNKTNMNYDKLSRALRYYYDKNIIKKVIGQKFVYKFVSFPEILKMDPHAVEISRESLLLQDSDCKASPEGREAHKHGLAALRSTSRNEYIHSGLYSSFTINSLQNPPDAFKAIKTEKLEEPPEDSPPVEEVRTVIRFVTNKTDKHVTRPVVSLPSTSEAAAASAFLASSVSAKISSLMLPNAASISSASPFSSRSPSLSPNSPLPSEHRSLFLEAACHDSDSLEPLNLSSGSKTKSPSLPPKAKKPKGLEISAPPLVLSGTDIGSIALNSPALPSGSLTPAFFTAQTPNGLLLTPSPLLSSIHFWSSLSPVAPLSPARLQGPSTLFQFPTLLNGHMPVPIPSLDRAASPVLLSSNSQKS
Outline: as §1

FEV = target: T7, FEV (Homo sapiens, UniProt Q99581 1-238); conditions: protein: recombinant; tags: N-terminal GST; dsDNA, one strand shown
T7 sequence: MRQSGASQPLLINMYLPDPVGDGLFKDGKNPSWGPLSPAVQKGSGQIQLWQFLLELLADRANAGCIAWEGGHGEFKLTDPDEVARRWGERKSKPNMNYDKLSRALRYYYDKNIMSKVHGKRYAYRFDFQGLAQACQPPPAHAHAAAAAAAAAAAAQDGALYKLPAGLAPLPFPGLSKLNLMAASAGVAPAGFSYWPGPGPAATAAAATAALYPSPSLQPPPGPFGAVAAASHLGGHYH
Outline: as §1

ETV5 = ETV5 (Homo sapiens, UniProt P41161 1-510); conditions: protein: recombinant; tags: N-terminal GST; dsDNA, one strand shown
Chain of ETV5 (P41161 whole entry): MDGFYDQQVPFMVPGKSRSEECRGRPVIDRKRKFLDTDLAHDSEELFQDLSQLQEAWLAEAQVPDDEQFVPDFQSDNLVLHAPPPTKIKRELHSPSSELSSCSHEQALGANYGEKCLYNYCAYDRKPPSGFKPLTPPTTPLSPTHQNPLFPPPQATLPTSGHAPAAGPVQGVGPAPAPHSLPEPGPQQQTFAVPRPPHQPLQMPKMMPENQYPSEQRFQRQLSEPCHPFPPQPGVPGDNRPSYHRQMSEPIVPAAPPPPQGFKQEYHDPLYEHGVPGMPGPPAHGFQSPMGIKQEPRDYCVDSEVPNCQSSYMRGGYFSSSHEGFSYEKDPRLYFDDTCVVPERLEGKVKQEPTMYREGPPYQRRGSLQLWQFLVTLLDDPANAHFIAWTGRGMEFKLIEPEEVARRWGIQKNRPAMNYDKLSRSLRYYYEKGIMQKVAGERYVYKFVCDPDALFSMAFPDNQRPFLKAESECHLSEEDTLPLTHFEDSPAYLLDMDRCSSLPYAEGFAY
Outline: as §1

HSF1 = HSF1 (Homo sapiens, UniProt Q00613 1-529); conditions: protein: recombinant; tags: N-terminal GST; chain copies: 3; dsDNA, one strand shown
Chain of HSF1 (Q00613 whole entry): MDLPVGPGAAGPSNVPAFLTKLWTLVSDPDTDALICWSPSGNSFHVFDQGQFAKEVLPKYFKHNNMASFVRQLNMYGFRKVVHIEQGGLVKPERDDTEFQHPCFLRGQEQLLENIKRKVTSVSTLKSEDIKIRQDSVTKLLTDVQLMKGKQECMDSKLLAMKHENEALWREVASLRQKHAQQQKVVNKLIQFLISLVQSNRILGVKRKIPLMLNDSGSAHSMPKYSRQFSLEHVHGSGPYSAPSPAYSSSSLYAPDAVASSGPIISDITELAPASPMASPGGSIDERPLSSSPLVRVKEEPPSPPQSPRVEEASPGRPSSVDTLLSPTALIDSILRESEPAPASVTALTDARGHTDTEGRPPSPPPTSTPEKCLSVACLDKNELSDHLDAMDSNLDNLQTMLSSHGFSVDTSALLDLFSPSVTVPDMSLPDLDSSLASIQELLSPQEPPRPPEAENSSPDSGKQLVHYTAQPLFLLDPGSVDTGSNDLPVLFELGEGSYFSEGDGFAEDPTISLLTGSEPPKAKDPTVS
Outline: as §1

SPIC = target: T8, SPIC (Homo sapiens, UniProt Q8N5J4 1-248); conditions: protein: recombinant; tags: N-terminal GST; dsDNA, one strand shown
T8 sequence: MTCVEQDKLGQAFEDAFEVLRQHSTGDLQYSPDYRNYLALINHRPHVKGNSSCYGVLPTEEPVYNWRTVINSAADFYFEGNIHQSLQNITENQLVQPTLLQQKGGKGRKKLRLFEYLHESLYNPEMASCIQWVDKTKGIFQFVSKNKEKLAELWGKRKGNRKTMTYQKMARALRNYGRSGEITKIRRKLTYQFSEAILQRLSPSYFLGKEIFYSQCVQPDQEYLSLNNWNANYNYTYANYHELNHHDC
Outline: as §1

ELF4 = ELF4 (Homo sapiens, UniProt Q99607 1-663); conditions: protein: recombinant; tags: N-terminal GST; dsDNA, one strand shown
Chain of ELF4 (Q99607 whole entry): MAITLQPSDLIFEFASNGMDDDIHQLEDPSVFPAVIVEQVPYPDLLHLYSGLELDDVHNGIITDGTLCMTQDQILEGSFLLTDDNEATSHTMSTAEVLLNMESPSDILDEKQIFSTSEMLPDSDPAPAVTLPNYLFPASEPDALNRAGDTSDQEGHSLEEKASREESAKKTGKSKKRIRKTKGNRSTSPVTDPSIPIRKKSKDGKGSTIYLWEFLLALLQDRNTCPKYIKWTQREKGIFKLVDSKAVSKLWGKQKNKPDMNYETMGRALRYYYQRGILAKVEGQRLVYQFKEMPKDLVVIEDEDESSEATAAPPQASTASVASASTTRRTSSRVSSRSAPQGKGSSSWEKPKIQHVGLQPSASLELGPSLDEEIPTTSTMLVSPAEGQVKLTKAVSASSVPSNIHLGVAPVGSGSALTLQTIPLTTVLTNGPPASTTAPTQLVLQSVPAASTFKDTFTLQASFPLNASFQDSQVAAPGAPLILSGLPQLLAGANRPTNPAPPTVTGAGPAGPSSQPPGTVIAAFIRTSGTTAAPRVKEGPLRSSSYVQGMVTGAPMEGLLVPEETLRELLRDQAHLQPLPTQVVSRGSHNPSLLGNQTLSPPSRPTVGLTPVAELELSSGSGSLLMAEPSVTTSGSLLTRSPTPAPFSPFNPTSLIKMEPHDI
Outline: as §1

ELK4 = target: T9, ELK4 (Homo sapiens, UniProt P28324-2 1-405); conditions: protein: recombinant; tags: N-terminal GST; dsDNA, one strand shown
T9 sequence: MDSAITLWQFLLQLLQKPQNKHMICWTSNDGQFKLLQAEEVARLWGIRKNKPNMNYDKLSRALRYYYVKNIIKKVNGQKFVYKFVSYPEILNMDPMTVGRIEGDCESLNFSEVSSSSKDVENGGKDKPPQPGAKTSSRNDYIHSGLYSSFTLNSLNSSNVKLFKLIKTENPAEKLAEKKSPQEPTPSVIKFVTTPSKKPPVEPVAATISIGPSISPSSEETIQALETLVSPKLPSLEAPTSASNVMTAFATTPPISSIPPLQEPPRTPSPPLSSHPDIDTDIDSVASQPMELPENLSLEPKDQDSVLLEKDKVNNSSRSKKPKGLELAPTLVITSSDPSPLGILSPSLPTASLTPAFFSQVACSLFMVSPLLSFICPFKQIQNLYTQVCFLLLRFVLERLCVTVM
Outline: as §1

ETV2 = target: T10, ETV2 (Homo sapiens, UniProt O00321 1-342); conditions: protein: recombinant; tags: N-terminal GST; dsDNA, one strand shown
T10 sequence: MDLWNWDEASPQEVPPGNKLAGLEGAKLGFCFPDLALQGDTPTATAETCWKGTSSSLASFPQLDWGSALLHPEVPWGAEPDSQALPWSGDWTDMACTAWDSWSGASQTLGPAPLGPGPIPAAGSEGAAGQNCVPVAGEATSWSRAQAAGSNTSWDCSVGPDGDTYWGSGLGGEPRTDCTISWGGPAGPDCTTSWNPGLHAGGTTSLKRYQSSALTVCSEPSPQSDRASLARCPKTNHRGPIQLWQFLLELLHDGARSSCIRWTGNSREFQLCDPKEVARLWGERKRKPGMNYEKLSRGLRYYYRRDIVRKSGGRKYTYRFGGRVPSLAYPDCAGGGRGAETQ
Outline: as §1

ELF3 = target: T11, ELF3 (Homo sapiens, UniProt P78545 1-371); conditions: protein: recombinant; tags: N-terminal GST; dsDNA, one strand shown
T11 sequence: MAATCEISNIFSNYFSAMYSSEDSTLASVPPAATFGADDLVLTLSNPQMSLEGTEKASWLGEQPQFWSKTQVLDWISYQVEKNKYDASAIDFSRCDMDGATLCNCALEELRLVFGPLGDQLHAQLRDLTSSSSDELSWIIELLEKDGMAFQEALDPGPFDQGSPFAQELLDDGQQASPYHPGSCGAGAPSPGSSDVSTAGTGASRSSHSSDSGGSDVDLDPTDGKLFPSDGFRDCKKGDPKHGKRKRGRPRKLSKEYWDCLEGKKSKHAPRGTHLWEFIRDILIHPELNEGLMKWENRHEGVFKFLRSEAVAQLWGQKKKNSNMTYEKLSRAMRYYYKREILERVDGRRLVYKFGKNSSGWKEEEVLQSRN
Outline: as §1

ETV1 = ETV1 (Homo sapiens, UniProt P50549 1-477); conditions: protein: recombinant; tags: N-terminal GST; dsDNA, one strand shown
Chain of ETV1 (P50549 whole entry): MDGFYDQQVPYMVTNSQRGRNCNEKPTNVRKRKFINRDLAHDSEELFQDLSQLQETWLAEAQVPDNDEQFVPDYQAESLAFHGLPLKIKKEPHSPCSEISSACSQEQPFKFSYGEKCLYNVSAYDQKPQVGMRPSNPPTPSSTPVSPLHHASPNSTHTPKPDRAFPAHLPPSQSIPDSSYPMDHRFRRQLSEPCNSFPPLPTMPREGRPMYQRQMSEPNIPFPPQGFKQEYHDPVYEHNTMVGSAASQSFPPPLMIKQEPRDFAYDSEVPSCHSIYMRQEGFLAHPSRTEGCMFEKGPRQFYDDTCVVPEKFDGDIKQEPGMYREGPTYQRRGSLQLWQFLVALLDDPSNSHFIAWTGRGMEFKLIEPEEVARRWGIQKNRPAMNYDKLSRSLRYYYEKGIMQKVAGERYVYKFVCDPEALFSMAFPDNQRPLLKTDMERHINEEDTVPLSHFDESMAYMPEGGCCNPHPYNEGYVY
Outline: as §1

Question: With TCCGTC as the sequence, how does the binding signal (FLI1) read?
Answer: Its binding signal is 1.24 fold enrichment (6-mer frequency, TF over GST control).

Question: What about the binding signal (ELK1) of the same sequence?
Answer: Its binding signal is 1.43 fold enrichment (6-mer frequency, TF over GST control).

Question: And the binding signal (GABPA)?
Answer: The binding signal was 1.29 fold enrichment (6-mer frequency, TF over GST control).

Question: And the binding signal (ERG)?
Answer: The binding signal was 1.49 fold enrichment (6-mer frequency, TF over GST control).

Question: What about the binding signal (ELF1) of the same sequence?
Answer: The binding signal was 1.36 fold enrichment (6-mer frequency, TF over GST control).

Question: And the binding signal (EHF)?
Answer: Its binding signal is 1.41 fold enrichment (6-mer frequency, TF over GST control).

Question: What about the binding signal (SPI1) of the same sequence?
Answer: The binding signal was 1.28 fold enrichment (6-mer frequency, TF over GST control).

Question: What about the binding signal (SPIB) of the same sequence?
Answer: Its binding signal is 1.56 fold enrichment (6-mer frequency, TF over GST control).

Question: And the binding signal (ELK3)?
Answer: Its binding signal is 1.47 fold enrichment (6-mer frequency, TF over GST control).

Question: What about the binding signal (FEV) of the same sequence?
Answer: Its binding signal is 1.38 fold enrichment (6-mer frequency, TF over GST control).

Question: And the binding signal (ETV5)?
Answer: Its binding signal is 1.31 fold enrichment (6-mer frequency, TF over GST control).

Question: What about the binding signal (HSF1) of the same sequence?
Answer: Its binding signal is 1.04 fold enrichment (6-mer frequency, TF over GST control).

Question: And the binding signal (SPIC)?
Answer: Its binding signal is 1.38 fold enrichment (6-mer frequency, TF over GST control).

Question: What about the binding signal (ELF4) of the same sequence?
Answer: The binding signal was 1.42 fold enrichment (6-mer frequency, TF over GST control).

Question: And the binding signal (ELK4)?
Answer: Its binding signal is 1.3 fold enrichment (6-mer frequency, TF over GST control).

Question: What about the binding signal (ETV2) of the same sequence?
Answer: The binding signal was 1.35 fold enrichment (6-mer frequency, TF over GST control).

Question: And the binding signal (ELF3)?
Answer: Its binding signal is 1.27 fold enrichment (6-mer frequency, TF over GST control).

Question: And the binding signal (ETV1)?
Answer: The binding signal was 1.42 fold enrichment (6-mer frequency, TF over GST control).
